Compound activity as filed in PubChem BioAssay.
HIV TAR-Tat: HIV-1 TAR-Tat binding disruption; HIV-1 TAR RNA, Tat peptide displacement FRET; stronger effect = higher value; z-score (test concentration not listed); 100,000 compounds, 0.6% hits; AID 1259389; active means z-score of 3 or more in at least 2 runs
CDC25B-CDK2 inh: human CDC25B-CDK2/CyclinA binding inhibition; P30305+P24941; HTRF CDC25B-CDK2/CyclinA binding, anti-His/anti-Flag; stronger effect = higher value; z-score (concentration not given with the values); 94,000 compounds, 0.72% hits; in the data active means z-score above about 3.2
Starred values were filed as active, the others as inactive; . = no result given. Rows were chosen to be rich in hits. Some 0.86% of all compounds tested hit in one or more screens of this group.

SMILES	HIV TAR-Tat	CDC25B-CDK2 inh
CCCCN(CCCC)S(=O)(=O)c1ccc2c(c1)CC(C)N2C(=O)C1CCC1 (stereo not given)	1.87	.
Cc1nn(CC(=O)Nc2ccccc2Br)c(=O)c2cccn12	0.34	-1.44
O=C1c2ccccc2-c2onc3c(N4CCCCC4)cc(NCCO)c1c23	22.9*	11.7
Cc1ccc(N=C2NC(=O)/C(=C/c3ccc(O)c(Br)c3)S2)cc1Cl	.	8.77*
CN(C(=O)C1=Cc2cc(Cl)ccc2OC=C1)c1ccccc1	-0.29	0.61
N#CC1=C2SCN(C3CCCCC3)CN2C(=O)CC1c1ccccc1Cl (stereo not given)	0.56	2.11
CCCCNC(=O)CNC(=O)Cn1cnc2sc(C)c(C)c2c1=O	1.76	.
Cc1ccc(F)cc1Nc1nc2ccc(Cl)cc2n2cnnc12	1.95	0.3
COc1ccc(C(O)(c2ccccc2OC)C(CN2CCOCC2)c2ccc(Cl)cc2)cc1 (stereo not given)	2.07	-1.22
O=C(CN1Cc2ccccc2C1=O)N1CCN(C(=O)c2ccco2)CC1	0.11	.
C=C(C)CC(NC(C)c1ccccc1)c1ccco1 (stereo not given)	-0.33	-0.1
O=C(CSc1nnc(-c2ccco2)c(-c2ccco2)n1)Nc1cnc2ccccc2c1	25.5*	0.46
O=C(c1noc2c1CCCCC2)N1CCN(c2ccc(F)cc2)CC1	1.22	1.05
CC1=C(C(=O)OCC2CCCO2)C(c2ccccc2F)C2=C(CC(C)(C)CC2=O)N1 (stereo not given)	0.14	-0.72
CC1CCN(c2cc(C(=O)O)c3cc(N)ccc3n2)CC1	-6.16	.
CCNc1cc(N2CCN(C)CC2)c2noc3c2c1C(=O)c1ccccc1-3	0.06	-2.58
Cc1nnc(NC(=O)c2cc(-c3ccc(Cl)cc3)nc3ccccc23)s1	.	-4.77
C[C@H]1c2cccc(O)c2C(O)=C2C(=O)[C@]3(O)C(O)=C(C(N)=O)C(=O)[C@@H](N(C)C)[C@@H]3[C@@H](O)[C@@H]21	23.7*	-0.66
CCOC(=O)C(=O)CC(=O)c1ccc2c(c1)OCCO2	0.61	0.5
Cc1nc(-c2ccccc2)c(-c2ccccc2)s1	1.7	-0.54
COc1cc2c(cc1OC)C1=C(C#N)CN(c3ccc(C)c(C)c3)CN1CC2	0.35	15.4*
Cc1ccc(NC(=O)c2nccnc2C(=O)O)cc1	.	-0.79
COc1ccccc1C1Oc2ccccc2C2CC(c3cccnc3)=NN21 (stereo not given)	3.47*	-0.43
O=C(CC1SC(=O)NC1=O)Nc1cc(Cl)ccc1O (stereo not given)	.	-2.16
Oc1cccc(Nc2nc(-c3cccnc3)cs2)c1	2.75	-1.45
SMILES	HIV TAR-Tat	CDC25B-CDK2 inh
CCOc1cccc(-c2nc3c(c(=O)[nH]2)Cc2cc(Br)ccc2O3)c1O	4.04	-1.27
COC(=O)c1cc2sccc2n1CC(=O)Nc1ccc(N(C)C)cc1	-0.59	-0.67
Cn1c(C(F)(F)F)nnc1S(=O)(=O)Cc1ccc(-c2csnn2)cc1	.	15.8*
Cc1ccc(S(=O)(=O)[C@H]2CS(=O)(=O)C[C@@H]2NCC2CCCO2)cc1 (stereo not given in full)	-1.54	-0.68
Cc1ccc(S(=O)(=O)c2cn(C)c3cc(N4CCCC(C)C4)c(F)cc3c2=O)cc1C (stereo not given)	0.97	.
CC(Sc1nnc(-c2ccncc2)o1)C(=O)Nc1ccc2c(c1)OCCO2 (stereo not given)	1.27	10.6*
Cc1ccc(CSc2nc3ccncc3n2Cc2ccc(C(=O)NCC3CCCO3)cc2)cc1 (stereo not given)	-0.05	-1.55
Cc1ccc2c(c1)N(C)/C(=C/c1sc3ccccc3[n+]1CCO)S2	4.27*	-1.87
CCOc1cccc2c1Oc1[nH]c(-c3cc(OC)c(OC)c(OC)c3)nc(=S)c1C2	.	-1.44
COc1ccccc1Nc1nc(-c2c(C)nc3ccccn23)cs1	2.5	-1.83
CSc1nnc(SCC(=O)N2CCC(C(F)(F)F)CC2)s1	.	0.86
O=C(Nc1ccc(F)cc1)c1noc2ncnc(N3CCCC3)c12	-0.69	.
CCCCCNC(=O)CC(C)(C)CC1=NS(=O)(=O)c2ccccc2N1	0.98	.
CCOc1ccccc1-c1nn2c(C(F)(F)F)nnc2s1	-0.69	-0.93
O=c1[nH]c2ccc(Nc3cc(N4CCOCC4)ncn3)cc2[nH]1	0.27	8.21*
O=c1c2nccnc2nc(SCc2ccccc2F)n1Cc1ccc(F)cc1	1.84	.
N#Cc1c(SCC(=O)Nc2cccc(F)c2)nc2c(c1-c1ccco1)CCCC2	.	-1.72
O=c1cc2nc(-c3cccs3)nc(SCc3ccc(Br)cc3)n2[nH]1	27.3*	.
CC(Cc1ccc(O)c(O)c1)C(C)Cc1ccc(O)c(O)c1 (stereo not given)	6.16*	.
O=C1C(=O)N(CC(O)CN2C(=O)C(=O)c3ccccc32)c2ccccc21	14.6*	2.3
O=C(Cn1ncn2nc3c(c2c1=O)CCCC3)Nc1ccc(F)cc1	-0.27	.
Cc1c(C(=O)O)sc2ncnc(NCCC(C)C)c12	10.1*	.
C#Cc1ccc(NC(=O)CCc2cc(Cl)no2)cc1	-0.35	-0.46
O=c1[nH]cc(C(F)(F)F)cc1Cl	.	-2.63
O=C1CC(c2ccccc2)=Nc2cccnc2N1	-2.32	2.56
SMILES	HIV TAR-Tat	CDC25B-CDK2 inh
Cc1nc2ncnn2c(C)c1CCC(=O)Nc1cnc2ccccc2c1	1.65	-2.58
CSc1ccccc1NC(=S)Nc1ccc(Cl)cc1	.	-1.53
CSc1ccc(C2CC(=O)N3CN(c4ccccc4)CSC3=C2C#N)cc1 (stereo not given)	-1.24	4.07*
O=C1NC(c2cccnc2)c2c1n[nH]c2-c1ccco1 (stereo not given)	-5.49	8.87*
COc1cc(OC)cc(C(=O)Nc2noc3ccccc23)c1	0.69	-1.29
Nc1ccc(O)c(-c2nc3ccc(N)cc3s2)c1	35.9*	2.3
COc1ccccc1-c1nc(=S)c2c([nH]1)Oc1c(cccc1OC)C2	0.63	-0.32
O=c1c(O)c(-c2cc(O)c(O)c(O)c2)oc2cc(O)ccc12	18.5*	.
O=C(CCc1nnc2ccc(N3CCCC3)nn12)N1CCCCC1	0.7	.
COc1ccc(N)cc1-n1c(C)ccc1C	10.4*	1.93
CCCS(=O)(=O)c1ncc(Cl)c(C(=O)Nc2nc3ccc(Cl)cc3s2)n1	2.19	-2.16
Cc1ccc(C)n1-c1cccc(N)c1	-3.17	4.02
COc1ccc2nc(Nc3sc4c(c3C(N)=O)CCCC4)sc2c1	-1.26	4.27*
COc1cc(CNc2ccc3[nH]c(=O)[nH]c3c2)cc(Br)c1OCc1cccs1	.	8.87*
Cc1ccc(C)c(-c2n[nH]n3c2nc(=O)c2ccccc23)c1	1.77	.
CCNc1cc(N2CCN(C(=O)c3ccco3)CC2)c2noc3c2c1C(=O)c1ccccc1-3	2.58	-1.55
CCCNC(=O)N1c2ccccc2NC2=C(C(=O)CC(C)(C)C2)C1c1ccccc1 (stereo not given)	0.48	.
CC(Sc1nc2ncccc2o1)C(=O)N(C)c1ccc(F)cc1 (stereo not given)	-0.87	.
Fc1cccc(Cl)c1C1CC(c2ccc(Br)cc2)Nc2nnnn21 (stereo not given)	2.02	.
Oc1ccc2ncccc2c1C(Nc1ccccn1)c1cccc(Cl)c1 (stereo not given)	1.39	14.7*
CC(C)C(=O)Nc1ncc(Cc2cccc(Cl)c2Cl)s1	.	-4.21
COc1ccc(Oc2ccc([N+](=O)[O-])c3nonc23)cc1	.	11.6*
Cc1ccc(-c2nonc2NC(=O)CC(C)C)cc1C	0.12	-0.55
CC1CCc2c(oc3ccc(NS(=O)(=O)c4ccc(F)cc4)cc23)C1 (stereo not given)	.	0.75
COc1cccc(-c2nc(-c3cccs3)c(-c3cccs3)[nH]2)c1	.	-1.6
